# Experimental data published in paper PMC8384837, “Expanding the binding specificity for RNA recognition by a PUF domain”.
# Numbering of substitutions follows the chain as printed.
# How the values were obtained:
# Assay in all cases: yeast three-hybrid, YBZ-1, SC-Leu-His + 0.5 mM 3-AT, 4 days
# Details in all cases: tags: N-Gal4 AD-HA kept; label: inside an RPR1-promoter hybrid RNA with tandem MS2 sites; ssRNA
# [1] = molecular target: PUM1 PUF domain R7-KSV (Homo sapiens, UniProt Q14671 828-1176, S1079K;N1080S;E1083V)
# Procedure, shortened: (§1)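 Sequencing with Illumina followed PCR amplification of the repeat regions from transformants grown four days on SC-Leu (input) or SC-Leu-His + 0.5 mM 3-AT (selection). The transformants were strain YBZ-1 with a LexA–MS2 coat fusion and a HIS3 reporter, carrying Pumilio-1 PUF domain libraries and matching RNA elements. The interaction score is the log change in variant frequency from input to selection, computed in log2 with a pseudocount of 1 for absent variants.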
# [2] = molecular target: PUM1 PUF domain R7-RSK (Homo sapiens, UniProt Q14671 828-1176, S1079R;N1080S;E1083K)
# Procedure, shortened: as §1
# [3] = molecular target: PUM1 PUF domain R1-TLR (Homo sapiens, UniProt Q14671 828-1176, S863T;R864L;Q867R)
# Procedure, shortened: as §1
# [4] = molecular target: PUM1 PUF domain R1-YCR (Homo sapiens, UniProt Q14671 828-1176, S863Y;R864C;Q867R)
# Procedure, shortened: as §1
# [5] = molecular target: PUM1 PUF domain R5-ISR (Homo sapiens, UniProt Q14671 828-1176, C1007I;R1008S;Q1011R)
# Procedure, shortened: as §1
# [6] = molecular target: PUM1 PUF domain R5-RMW (Homo sapiens, UniProt Q14671 828-1176, C1007R;R1008M;Q1011W)
# Procedure, shortened: as §1
# [7] = molecular target: PUM1 PUF domain R2-SWG (Homo sapiens, UniProt Q14671 828-1176, N899S;Y900W;Q903G)
# Procedure, shortened: as §1
# [8] = molecular target: PUM1 PUF domain R4-DHT (Homo sapiens, UniProt Q14671 828-1176, N971D;Q975T)
# Procedure, shortened: as §1
# [9] = molecular target: PUM1 PUF domain R8-IHR (Homo sapiens, UniProt Q14671 828-1176, N1122I;Y1123H;Q1126R)
# Procedure, shortened: as §1
# [10] = molecular target: PUM1 PUF domain R8-WWR (Homo sapiens, UniProt Q14671 828-1176, N1122W;Y1123W;Q1126R)
# Procedure, shortened: as §1
# [11] = molecular target: PUM1 PUF domain R8-GWN (Homo sapiens, UniProt Q14671 828-1176, N1122G;Y1123W;Q1126N)
# Procedure, shortened: as §1
# [12] = molecular target: PUM1 PUF domain R5-QQC (Homo sapiens, UniProt Q14671 828-1176, C1007Q;R1008Q;Q1011C)
# Procedure, shortened: as §1
# [13] = molecular target: PUM1 PUF domain R5-QHE (Homo sapiens, UniProt Q14671 828-1176, C1007Q;R1008H;Q1011E)
# Procedure, shortened: as §1
# [14] = molecular target: PUM1 PUF domain R5-SAG (Homo sapiens, UniProt Q14671 828-1176, C1007S;R1008A;Q1011G)
# Procedure, shortened: as §1
# [15] = molecular target: T1, PUM1 PUF domain R6-RYR (Homo sapiens, UniProt Q14671 828-1176, N1043R;Q1047R)
# T1 sequence: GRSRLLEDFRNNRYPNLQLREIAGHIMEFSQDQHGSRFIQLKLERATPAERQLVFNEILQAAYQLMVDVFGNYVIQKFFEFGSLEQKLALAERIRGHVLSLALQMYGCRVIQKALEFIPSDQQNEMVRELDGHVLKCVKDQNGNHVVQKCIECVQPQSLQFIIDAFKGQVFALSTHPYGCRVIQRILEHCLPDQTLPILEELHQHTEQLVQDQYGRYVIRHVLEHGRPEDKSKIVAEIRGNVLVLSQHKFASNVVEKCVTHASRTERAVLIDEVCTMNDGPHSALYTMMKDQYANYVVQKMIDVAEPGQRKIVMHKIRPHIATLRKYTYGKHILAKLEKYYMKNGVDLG
# Procedure, shortened: as §1
# [16] = molecular target: PUM1 PUF domain R3-RSF (Homo sapiens, UniProt Q14671 828-1176, C935R;R936S;Q939F)
# Procedure, shortened: as §1
# [17] = molecular target: PUM1 PUF domain R3-IFA (Homo sapiens, UniProt Q14671 828-1176, C935I;R936F;Q939A)
# Procedure, shortened: as §1
# [18] = molecular target: PUM1 PUF domain R3-SPF (Homo sapiens, UniProt Q14671 828-1176, C935S;R936P;Q939F)
# Procedure, shortened: as §1
# [19] = molecular target: PUM1 PUF domain R3-PWS (Homo sapiens, UniProt Q14671 828-1176, C935P;R936W;Q939S)
# Procedure, shortened: as §1
# [20] = molecular target: T2, PUM1 PUF domain R6-FHS (Homo sapiens, UniProt Q14671 828-1176, N1043F;Y1044H;Q1047S)
# T2 sequence: T1 sequence with R216F, Y217H, R220S
# Procedure, shortened: as §1
sequence,measurement,setting,value
GGCUAGAACUAGUGGAUCCCCCGGCGCCCGGCGGCUCGAGCCCGGGUAAGUCUAAAUAGUCUGCAUGCCGCCGGGCGCCAUGCCUGCAGGUCGACUCUAGAAAACAUG,binding signal,[1],3.22 log2 enrichment (interaction score)
same,binding signal,[2],3.84 log2 enrichment (interaction score)
GGCUAGAACUAGUGGAUCCCCCGGCGCCCGGCGGCUCGAGCCCGGGUAAGUGUAAAUUGUCUGCAUGCCGCCGGGCGCCAUGCCUGCAGGUCGACUCUAGAAAACAUG,binding signal,[3],1.83 log2 enrichment (interaction score)
same,binding signal,[4],7.79 log2 enrichment (interaction score)
GGCUAGAACUAGUGGAUCCCCCGGCGCCCGGCGGCUCGAGCCCGGGUAAGUGUCAAUAGUCUGCAUGCCGCCGGGCGCCAUGCCUGCAGGUCGACUCUAGAAAACAUG,binding signal,[5],3.12 log2 enrichment (interaction score)
same,binding signal,[6],3.01 log2 enrichment (interaction score)
GGCUAGAACUAGUGGAUCCCCCGGCGCCCGGCGGCUCGAGCCCGGGUAAGUGUAAAAAGUCUGCAUGCCGCCGGGCGCCAUGCCUGCAGGUCGACUCUAGAAAACAUG,binding signal,[7],3.09 log2 enrichment (interaction score)
GGCUAGAACUAGUGGAUCCCCCGGCGCCCGGCGGCUCGAGCCCGGGUAAGUGUACAUAGUCUGCAUGCCGCCGGGCGCCAUGCCUGCAGGUCGACUCUAGAAAACAUG,binding signal,[8],2.73 log2 enrichment (interaction score)
GGCUAGAACUAGUGGAUCCCCCGGCGCCCGGCGGCUCGAGCCCGGGUAAGUGUUAAUAGUCUGCAUGCCGCCGGGCGCCAUGCCUGCAGGUCGACUCUAGAAAACAUG,binding signal,[6],0.73 log2 enrichment (interaction score)
GGCUAGAACUAGUGGAUCCCCCGGCGCCCGGCGGCUCGAGCCCGGGUAAGUUUAAAUAGUCUGCAUGCCGCCGGGCGCCAUGCCUGCAGGUCGACUCUAGAAAACAUG,binding signal,[1],3.22 log2 enrichment (interaction score)
same,binding signal,[2],3.42 log2 enrichment (interaction score)
GGCUAGAACUAGUGGAUCCCCCGGCGCCCGGCGGCUCGAGCCCGGGUAAGCGUAAAUAGUCUGCAUGCCGCCGGGCGCCAUGCCUGCAGGUCGACUCUAGAAAACAUG,binding signal,[9],4.48 log2 enrichment (interaction score)
same,binding signal,[10],4.84 log2 enrichment (interaction score)
same,binding signal,[11],5.24 log2 enrichment (interaction score)
GGCUAGAACUAGUGGAUCCCCCGGCGCCCGGCGGCUCGAGCCCGGGUAAGUGUAAAUCGUCUGCAUGCCGCCGGGCGCCAUGCCUGCAGGUCGACUCUAGAAAACAUG,binding signal,[3],4.21 log2 enrichment (interaction score)
same,binding signal,[4],7.03 log2 enrichment (interaction score)
GGCUAGAACUAGUGGAUCCCCCGGCGCCCGGCGGCUCGAGCCCGGGUAAGUGUGAAUAGUCUGCAUGCCGCCGGGCGCCAUGCCUGCAGGUCGACUCUAGAAAACAUG,binding signal,[12],4.46 log2 enrichment (interaction score)
same,binding signal,[13],3.04 log2 enrichment (interaction score)
same,binding signal,[14],3.06 log2 enrichment (interaction score)
GGCUAGAACUAGUGGAUCCCCCGGCGCCCGGCGGCUCGAGCCCGGGUAAGUGAAAAUAGUCUGCAUGCCGCCGGGCGCCAUGCCUGCAGGUCGACUCUAGAAAACAUG,binding signal,[15],1.38 log2 enrichment (interaction score)
GGCUAGAACUAGUGGAUCCCCCGGCGCCCGGCGGCUCGAGCCCGGGUAAGUGUAAUUAGUCUGCAUGCCGCCGGGCGCCAUGCCUGCAGGUCGACUCUAGAAAACAUG,binding signal,[16],3.86 log2 enrichment (interaction score)
same,binding signal,[17],3.87 log2 enrichment (interaction score)
same,binding signal,[18],2.3 log2 enrichment (interaction score)
same,binding signal,[19],1.88 log2 enrichment (interaction score)
GGCUAGAACUAGUGGAUCCCCCGGCGCCCGGCGGCUCGAGCCCGGGUAAGUGUAAAGAGUCUGCAUGCCGCCGGGCGCCAUGCCUGCAGGUCGACUCUAGAAAACAUG,binding signal,[7],1.53 log2 enrichment (interaction score)
GGCUAGAACUAGUGGAUCCCCCGGCGCCCGGCGGCUCGAGCCCGGGUAAGUGUAAAUAGUCUGCAUGCCGCCGGGCGCCAUGCCUGCAGGUCGACUCUAGAAAACAUG,binding signal,[5],1.4 log2 enrichment (interaction score)
same,binding signal,[20],4.18 log2 enrichment (interaction score)
same,binding signal,[9],3.28 log2 enrichment (interaction score)
same,binding signal,[10],4.62 log2 enrichment (interaction score)
same,binding signal,[18],4.55 log2 enrichment (interaction score)
same,binding signal,[11],3.4 log2 enrichment (interaction score)
same,binding signal,[15],3.26 log2 enrichment (interaction score)
same,binding signal,[19],4.23 log2 enrichment (interaction score)
